The campaign covered roughly 53,000 sequences. About 3,700 (7%) were called active. The full list was thinned out, with actives kept by preference. Values without a mark were called inactive.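 Rule for the calls: active = gene knockdowns whose robust z-score for IL-1 alpha signal is at least 2 or at most -2, so actives lie on both sides; inactive = the rest.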
experiment: Components of the Cytosolic LPS Sensing Pathway: Gene Identification via Genome-wide siRNA Screen; conditions: RAW264.7 macrophages, IL-1a HTRF, actives lie on both sides, screened at 100 nM (by protocol), cells primed 5 h with Pam3CSK4 first;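 note: robust z of the log signal after scaling to non-targeting control siRNA wells of the plate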
Outline: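 Knockdown: 100 nM siRNA, 48h, RAW264.7. Stimulation: Pam3CSK4 5 h, then LipidA via TransIT-TKO 24 h. Output: supernatant IL-1a HTRF, negative-control-normalized, log robust z-score; viability by CellTiter-Glo.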

Sequence | z-score
CCAAGUCCCUUUGUGGUGUTT against Twnk | -0.749
GGGAAUGACUCCACAUUGCTT against Limd1 | 2.01 (active)
GGUAUUGUGAAACGUACACTT against Ky | 0.914
GGUGUACUUUAUCUCACGATT against Olfr6 | 1.1
GCGAUUGUCCAAGAAUUCCTT against Crcp | 0.822
GACUUCAGACAAAUAGUGCTT against Lce1i | -1.24
CCUGAUCUUGCACUCGAUGTT against Tbx6 | 0.422
GGUCUACAACCAAAUCUGCTT against Clec7a | -0.531
GGUGAAAAUCAAGCUGAAUTT against Smarca2 | 1.36
CGCAGUACCUAUUUGAGCGTT against Hs6st1 | 1.62
GCCAACAUGUAUCAAAGCUTT against Rpgr | -1.11
GGUAAAUGUCUGCUCUGAGTT against Selenok | -2.53 (active)
GGCCAAAAGUAUGAAAGUATT against Tspan1 | 0.45
GGAUGUUAACAUUGAGCAATT against Asb11 | -0.0828
GGCGCAACGAAUAAAAAUATT against D630023F18Rik | -0.581
GCACUUUGUGCUAGAUGAATT against Ddx39a | -0.688
CCCAAUCCUGUCAAUAGUCTT against Gfpt1 | -0.911
GGUACCAGACCUCAUAGUUTT against Cep95 | 2.16 (active)
CCAAUGUGCGAGCAAAGAUTT against Arid5a | 2.48 (active)
GGAGGGCAUCCUCUUCAAATT against Drc3 | 0.312
GGAACACUGGGAACGUAUCTT against Ifnk | 0.00139
GGUCUUGUGGUGGUACUACTT against Elovl2 | 1.77

Sequence | z-score
GGAGAAGCCAAAAGAAUGCTT against Xrn2 | -0.76
CCGGAUGUGCCUUGUCUACTT against Ckap5 | -1.58
GGAUCUUGGCUAAAGAGGGTT against Slc25a25 | 0.0129
GCACGGAAGACUUACGAACTT against Cstf3 | 0.439
GGAUGAAAGUCCAACCACATT against Tulp2 | -0.17
GGAGACCUUCAGCUUGGAATT against Zfp260 | 0.0537
CCAACUGUUGGUGAUGAUGTT against Cpsf6 | -2.05 (active)
GGGUAAGUAUUGAACUCAUTT against Slc10a1 | 1.06
GGUUCUUGGGCACCAUUAUTT against Olfr786 | 0.742
GGACUGAAAUGUCUUAGACTT against Selenow | -1.21
GCUUAUUUGUGGUACACGGTT against D030056L22Rik | 0.112
CGAAUGGCUAUCAGUGAGGTT against Tbc1d20 | -1.04
GCGAUUCUGUUGUUAGCUUTT against Rln1 | 0.134
GUGACUCCCAAACUCCUGATT against Olfr1180 | -1.81
GGAUUCUCCAGACACCUUGTT against Styxl1 | -0.704
GCAGGAGUAAGAAUGAAUGTT against Luzp1 | 0.999
GGUGGCCAAGAAUGUGAAUTT against Cxcl17 | 1.38
GGUAUUACAAGGUCAUAUCTT against Nol12 | -0.357
GGUAAUGGGACUUGGUAGGTT against Olfr1338 | -0.056
GCCCGCACAAUCGUACUUUTT against Ccl28 | -1.2
CCUAUUCAUCAUAACUCAUTT against Tdo2 | 0.129
GGAGAGGGUCUUAGUCAGATT against Wasf1 | 0.802

Sequence | z-score
GGAAAAAGAACACCUUUUATT against Ints6l | -0.74
GGGUCUGCCGUCAUCCAUATT against Acp6 | -0.563
GUGUAUCCCAGGCUAUCACTT against Vmn1r19 | -1.17
GGAUUCGUUCAGCUAAGGGTT against Olfr1023 | 1.29
GGUUACCUAGAAGUGGACUTT against Igsf6 | 0.201
CCCAUCCAAUAAGCAAUUGTT against Lpcat2 | -0.696
GGGACUUAUGUACAACUUCTT against Idua | 1.53
CCGACAUUUUCGUCACCAGTT against Gabra1 | -1
GGUGAUUCACAUAACAGGCTT against Npas3 | 2.05 (active)
CGGAAUAUAGAAUGAAACCTT against Cd200r3 | 0.731
GCAGACAACUAGACAUACATT against Selenok | -0.42
GGUCAUCUUACAGUUUAAATT against Smap2 | 0.593
GGACAGUGUCUAGAUAUUGTT against Fbln5 | -1.18
GGUGCUACAAGUGUACUGATT against Zswim2 | -2.14 (active)
GGUGGUCUGAUCGUAGACATT against Lrrc61 | 0.672
GCGAGAAAUUACCACCUUCTT against Klhl8 | -0.516
GGAGAUAAAGAGGAACAUUTT against AI504432 | 1.01
CCAUGCACAAUUACAAGCUTT against Ret | -0.000288
CCUUCAACAGAUCUAGAGUTT against Rexo1 | 2.36 (active)
GGAUAUGUUUGGUUAUUUCTT against Acbd4 | -0.0997
GGAGCUCUGGCACUUUGUCTT against Gramd1b | 0.37
CCAUCAUGAACACUCAACATT against Olfr462 | -2.59 (active)

Sequence | z-score
GGACAACGAUAGCUAACCUTT against Tmem63a | 0.453
CCUUGAUGCUCGUAGGAAGTT against Efr3a | -1.11
GCUCAUCGGAGAGUUCUAUTT against Ube2h | 0.594
CCAAGUUGGCAUACUAUUCTT against Pank4 | -0.126
GGGAAACAAGCAUCUUCUGTT against Bmp5 | -0.474
GACCAUCUCCUUUACGGGCTT against Olfr71 | 0.133
GAAUCUGGUGAAGUAUUAUTT against Phip | 0.518
GCAAAUUUUAUCAACCGCATT against Mical3 | -0.0618
CGCAAGGACCGAUCUGAUGTT against Rnps1 | -2.41 (active)
GGAACACUCCAGUUUGAAUTT against Thsd1 | 1.09
GGAGGAAGACACUCCCUCUTT against Atf4 | -0.778
GGAACGAAUGAAAAGACUUTT against Tpp2 | 0.35
GCUACUGAACGAGAAUGCCTT against Zc3h12a | 0.394
GGCGUGUGCAAGAAAAUCGTT against Cacng3 | 2.53 (active)
GGUUCUGACAGACAAAAUUTT against Luc7l3 | -0.379
GGGAUUCAGACAUGUGCUGTT against 4930503E14Rik | -0.658
CGACUUCAUAAGGUAUGCATT against Tnfrsf22 | -0.793
GCAAUUAUAACUUAGAAGGTT against Eml3 | 0.149
GACUGAGCUUCUGUGAUGGTT against Olfr921 | -2.5 (active)
CGGACACACAGUUGAUCCGTT against Cct6b | -2.15 (active)
GCACUUGCUUCAAGUAAUATT against Ankrd52 | -0.0516
GGUACCUAUGCCAGUUUUGTT against Aqp12 | 2.89 (active)

Sequence | z-score
GCACAGAGGAUGUACGUUATT against Cstad | -0.665
GCAAAUGCGACUUUACACATT against Top1 | 2.56 (active)
CGUCCUGUCGCUGAUUAAATT against Tcl1 | 0.323
GCCAGUUUCCAGUCCUUGUTT against Dppa5a | -0.2
GGAGAUUGUGAGAGCCAUGTT against Kcnab3 | -0.753
GGUCACCUCAAUAAACUCUTT against Myl7 | 0.228
GGAGCAUCCCGACUACAAGTT against Sox21 | 3.54 (active)
GCAUGUCGCCUUGAAAUUATT against Cpne4 | 0.202
GGUUUAGAAUGCAUAACAGTT against Dzank1 | -0.217
GGUGUUCAGAUGGUUCCCATT against Exosc1 | -1.19
GCUUGGACUGGAGUGAAGCTT against Map6d1 | -2.4 (active)
GGAGUAUUACCUGGUUAAGTT against Suv39h1 | -1.18
CGUGUUGGAGUACAAUGAGTT against Imp3 | -0.927
GGACCUUUUGUGAACUUACTT against E2f3 | 4.53 (active)
GGUAGAAAAAACACAAACGTT against Ppp2r3c | 1.43
GGCCCAGUCCGAUAUUCUATT against Phxr4 | -0.797
GGAAGCUGCUUUUCUAAAUTT against Il7 | 2.92 (active)
CCGUCAUCUACACCUAUUUTT against Olfr525 | 0.102
GCGUGAGAGAUACCGCCAUTT against Gnai2 | -0.847

From PubChem BioAssay AID1508600 (Functional Genomics Laboratory (NCATS/FGL), 2020)
